Test results reported in PubChem BioAssay (Tox21).
Results filed as inconclusive are left out. Activity calls are given as the source filed them. Calls follow the shape of the dose curve; as a rule, active = well fitted curve in the direction sought with a large enough effect in the repeat runs; inconclusive = weak or mixed curves; inactive = no such curve, though single readings can be large; an effect the other way counts as inactive or inconclusive.

Key:
[1] = Human pregnane X receptor (PXR) small molecule agonists, qHTS cell viability counter screen (AID 1346977); also: nearly all actives have a fitted effect of over 50% in size
How it was run: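 Measures live-cell protease fluorescence (CellTiter-Fluor) in PXR-Luc HepG2 cells treated 24hr with compounds at 37C. Cells had 5hr to attach before pin transfer of DMSO solutions.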

[2] = Caspase-3/7 induction in HepG2 cells by small molecules, qHTS assay (AID 1346978); also: nearly all actives have a fitted effect of over 15% in size
How it was run: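 Caspase-3/7 induction was measured by Caspase-Glo 3/7 luminescence (30 min, room temperature) after a 17 hr compound exposure of wild-type HepG2 cells seeded at 2,000 per well and pre-incubated 5 hr.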

[3] = Caspase-3/7 induction in CHO-K1 cells by small molecules, qHTS cell viability counter screen (AID 1346979); also: nearly all actives have a fitted effect of over 35% in size
How it was run: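 In the same wells as the caspase read, viability of compound-treated wild-type CHO-K1 cells was assessed using CellTiter-Fluor, added after 16hr at 37C and measured by fluorescence following 1hr further incubation.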

[4] = Caspase-3/7 induction in CHO-K1 cells by small molecules, qHTS assay (AID 1346980); also: nearly all actives have a fitted effect of over 15% in size
How it was run: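 Luminescent Caspase-Glo 3/7 read (30min, room temperature) quantified apoptosis induction. Cells were wild-type CHO-K1, treated with compound for 17hr at 37 C and 5% CO2.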

[5] = Caspase-3/7 induction in HepG2 cells by small molecules, qHTS cell viability counter screen (AID 1346981); also: series mostly up to about 92 µM; nearly all actives have a fitted effect of over 30% in size
How it was run: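 Wild-type HepG2 cells, 2,000/well, settled 5 hr at 37 C, 5% CO2 before compound addition. Viability read by CellTiter-Fluor fluorescence, reagent added after 16 hr compound exposure, then 1 hr at 37C, in the same wells as the caspase read.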

[6] = target: Nuclear receptor subfamily 1 group I member 2 (Homo sapiens) (UniProt O75469); assay: Human pregnane X receptor (PXR) small molecule agonists, qHTS assay (AID 1346982); also: nearly all actives have a fitted effect of over 35% in size; also: potency is read from the fitted curve at half-maximal effect
How it was run: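 PXR-Luc HepG2 reporter cells (CYP3A4-driven luciferase) in 5% charcoal-stripped FBS medium, plated 5 h before compound addition, then treated 24 h at 37C. Luciferase read by ONE-Glo luminescence after 30 min at room temperature.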

[7] = target: Nuclear receptor subfamily 1 group I member 2 (Rattus norvegicus) (UniProt Q9R1A7); assay: Rat pregnane X receptor (rPXR) activation by small molecules, qHTS assay (AID 1346983); details: rPXR luciferase reporter cells, One-Glo luminescence, 24 h; max activation: hits give high values; also: nearly all actives have a fitted effect of over 20% in size
How it was run: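 Luminescent readout (One-Glo luciferase, 30 min room temperature) followed 24 hr compound treatment at 37 C of rPXR cells plated 2,000 per well and preincubated 5hr; qHTS format with compounds delivered in DMSO.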

[8] = target: Nuclear receptor subfamily 1 group I member 2 (Homo sapiens) (UniProt O75469); assay: CYP3A4 induction through human pregnane X receptor (PXR) by small molecules, qHTS assay (AID 1346984); also: nearly all actives have a fitted effect of over 40% in size; also: potency is read from the fitted curve at half-maximal effect
How it was run: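 DPX-2 HepG2 cells carrying a PXR response element and CYP3A4-promoter luciferase construct, treated with compounds 24 hr at 37C. Then P450-Glo CYP3A4 Luciferin-IPA substrate (3uM final) for 3 hr at 37C, One-Glo added, luminescence read.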

[9] = target: Nuclear receptor subfamily 1 group I member 2 (Homo sapiens) (UniProt O75469); assay: Human pregnane X receptor (PXR) activation by small molecules, qHTS assay (AID 1346985); also: nearly all actives have a fitted effect of over 40% in size
How it was run: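 DPX-2 cells (HepG2 co-transfected with a PXR response element and a CYP3A4-promoter luciferase construct) were seeded at 2,000 per well, rested 5 hr at 37C, then exposed to DMSO-dissolved compounds for 24 hr. Activation was read as luciferase luminescence.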

[10] = target: Cytochrome P450 2D6 (Homo sapiens) (UniProt P10635); assay: Cytochrome P450 Family 2 Subfamily D Member 6 (CYP2D6) small molecule antagonists: luciferase reporter qHTS assay (AID 1671196); also: nearly all actives have a fitted effect of over 50% in size; also: potency is read from the fitted curve at half-maximal effect; as to activity change, negative = inhibition: series mostly up to about 120 µM
How it was run: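 Cell-free P450-Glo system: CYP2D6 with proluciferin substrate was pre-incubated with compound for 10 min, then reacted with NADPH regeneration for 1 h at room temperature. Luciferin product was detected after 20 min, and data were reported as relative luminescence units.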
% is scaled to controls: 0 for no effect and ±100 for the full control effect.

Sequence of Nuclear receptor subfamily 1 group I member 2 (Homo sapiens) (O75469 whole entry, looked up): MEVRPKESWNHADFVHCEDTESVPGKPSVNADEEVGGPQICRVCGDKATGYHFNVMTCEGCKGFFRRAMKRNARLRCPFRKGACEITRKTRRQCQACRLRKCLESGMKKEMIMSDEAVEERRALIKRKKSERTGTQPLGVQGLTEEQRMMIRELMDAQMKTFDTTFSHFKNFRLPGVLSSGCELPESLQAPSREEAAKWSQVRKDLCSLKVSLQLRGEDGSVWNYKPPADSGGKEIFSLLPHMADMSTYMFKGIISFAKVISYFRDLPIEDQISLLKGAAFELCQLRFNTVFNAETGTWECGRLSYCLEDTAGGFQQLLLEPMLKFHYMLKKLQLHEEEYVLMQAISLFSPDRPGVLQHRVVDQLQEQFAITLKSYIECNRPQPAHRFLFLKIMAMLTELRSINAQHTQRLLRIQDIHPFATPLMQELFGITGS
Sequence of Cytochrome P450 2D6 (Homo sapiens) (P10635 whole entry, looked up): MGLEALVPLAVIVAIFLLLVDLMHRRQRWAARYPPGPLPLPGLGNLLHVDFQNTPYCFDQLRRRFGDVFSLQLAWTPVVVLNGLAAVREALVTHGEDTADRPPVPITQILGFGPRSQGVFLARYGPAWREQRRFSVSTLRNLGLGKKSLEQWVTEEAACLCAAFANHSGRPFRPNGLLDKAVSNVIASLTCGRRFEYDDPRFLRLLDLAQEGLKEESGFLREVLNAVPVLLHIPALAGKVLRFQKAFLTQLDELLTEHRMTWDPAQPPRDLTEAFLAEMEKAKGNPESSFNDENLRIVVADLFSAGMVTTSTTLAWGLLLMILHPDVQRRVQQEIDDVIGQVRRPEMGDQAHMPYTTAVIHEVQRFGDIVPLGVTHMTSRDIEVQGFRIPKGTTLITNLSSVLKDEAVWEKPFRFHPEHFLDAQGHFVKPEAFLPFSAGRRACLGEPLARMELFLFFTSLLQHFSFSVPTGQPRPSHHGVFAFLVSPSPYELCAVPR
Sequence of Nuclear receptor subfamily 1 group I member 2 (Rattus norvegicus) (Q9R1A7 whole entry, looked up): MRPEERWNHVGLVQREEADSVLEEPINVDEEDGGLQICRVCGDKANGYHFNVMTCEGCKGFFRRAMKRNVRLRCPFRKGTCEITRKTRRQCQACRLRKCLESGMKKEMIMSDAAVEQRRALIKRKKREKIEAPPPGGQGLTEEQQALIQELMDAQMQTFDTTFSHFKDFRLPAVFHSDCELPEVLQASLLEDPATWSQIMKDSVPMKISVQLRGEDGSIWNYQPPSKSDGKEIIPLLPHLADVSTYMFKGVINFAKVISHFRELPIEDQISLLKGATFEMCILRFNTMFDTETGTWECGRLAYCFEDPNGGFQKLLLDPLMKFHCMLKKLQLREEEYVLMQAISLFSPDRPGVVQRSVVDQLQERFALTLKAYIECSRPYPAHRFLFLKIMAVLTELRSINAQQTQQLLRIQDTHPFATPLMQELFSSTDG

C=COC(=O)C(C)(CC)CCC(C)C (centres undefined)
inactive: Potency [1] | outcome [2] | Potency [3] | outcome [4] | Potency [5] | Potency [6]

CO[C@@]1(NC(=O)CSC[C@@H](N)C(=O)O)C(=O)N2C(C(=O)O)=C(CSc3nnnn3C)CS[C@@H]21
inactive: Potency [1] | outcome [2] | Potency [3] | outcome [4] | Potency [5] | Potency [6]

CC(C)(C)C(=O)Oc1ccc(S(=O)(=O)Nc2ccccc2C(=O)NCC(=O)O)cc1
inactive: Potency [1] | outcome [2] | Potency [3] | outcome [4] | Potency [5] | Potency [6] | max activation [7] -2.02% | Potency [8] | Potency [9] | Potency [10]

CC1=C(C/C=C(\C)CCC[C@H](C)CCC[C@H](C)CCCC(C)C)C(=O)c2ccccc2C1=O
active: Potency [8] 11.2 µM
inactive: Potency [1] | outcome [2] | Potency [3] | outcome [4] | Potency [5] | Potency [6] | max activation [7] -2.63% | Potency [9]

Cc1ccc(-c2ncc(Cl)cc2-c2ccc(S(C)(=O)=O)cc2)cn1
inactive: Potency [1] | outcome [2] | Potency [3] | outcome [4] | Potency [5] | Potency [6] | max activation [7] 7.56% | Potency [9]

CC(=O)N[C@H]1[C@H]([C@H](O)[C@H](O)CO)OC(C(=O)O)=C[C@@H]1N=C(N)N
inactive: Potency [1] | outcome [2] | Potency [3] | outcome [4] | Potency [5] | Potency [6] | max activation [7] -1.75% | Potency [9] | Potency [10]

CC(=O)NC(=O)c1ccccc1O
inactive: Potency [1] | outcome [2] | Potency [3] | outcome [4] | Potency [5] | Potency [6] | max activation [7] -2.9% | Potency [8] | Potency [9] | Potency [10]

NCCCC(N)(C(=O)O)C(F)F (centres undefined)
inactive: Potency [1] | outcome [2] | Potency [3] | outcome [4] | Potency [5]

CCCCCCCCCCOc1cc2c(=O)c(C(=O)OCC)c[nH]c2cc1OCC
inactive: activity change, negative = cytotoxicity [1] -1.67% [at 8.39 µM] | caspase activation [2] 0.159% [at 8.39 µM] | activity change, negative = cytotoxicity [3] 0.813% [at 8.39 µM] | caspase-3/7 activation [4] 1.97% [at 8.39 µM] | activity change, negative = cytotoxicity [5] 2.55% [at 8.39 µM] | activation [6] -4.21% [at 8.39 µM] | max activation [7] -1.23% | Potency [8] | Potency [9] | activity change, negative = inhibition [10] -50% [at 10.5 µM]

Nc1c2c(nc3c1CCC3)CCCC2
active: Potency [10] 8.71 µM
inactive: Potency [1] | outcome [2] | Potency [3] | outcome [4] | Potency [5] | Potency [6] | max activation [7] -1.69% | Potency [8] | Potency [9]

CN(C)C(=O)Oc1cccc([N+](C)(C)C)c1
inactive: Potency [1] | outcome [2] | Potency [3] | outcome [4] | Potency [5] | Potency [6] | max activation [7] -2.37% | Potency [8] | Potency [9] | Potency [10]

Nc1ccccn1
inactive: Potency [1] | outcome [2] | Potency [3] | outcome [4]

CCN[C@H]1C[C@H](C)S(=O)(=O)c2sc(S(N)(=O)=O)cc21
inactive: Potency [1] | outcome [2] | Potency [3] | outcome [4] | Potency [5] | Potency [6] | max activation [7] 0.198% | Potency [8] | Potency [9] | Potency [10]

O=S(=O)(O)c1cccc(S(=O)(=O)O)c1
inactive: Potency [1] | outcome [2] | Potency [3] | outcome [4] | Potency [5] | Potency [6] | Potency [10]

CCCCCCC#CC(=O)OC
inactive: Potency [1] | outcome [2] | Potency [3] | outcome [4] | Potency [5] | Potency [6] | Potency [10]

C[N+]1(C)CCCC(OC(=O)C(O)(c2ccccc2)c2ccccc2)C1 (centres undefined)
active: Potency [10] 4.9 µM
inactive: Potency [1] | outcome [2] | Potency [3] | outcome [4] | Potency [6] | max activation [7] -3.64% | Potency [8] | Potency [9]

CN(C)CCN(C)CCN(C)C
inactive: Potency [1] | outcome [2] | Potency [3] | outcome [4] | Potency [10]
active: Potency [6] 29.6 µM

C[C@@H]1CCC[C@H](C)N1
inactive: Potency [1] | outcome [2] | Potency [3] | outcome [4] | Potency [6] | max activation [7] -0.283% | Potency [8] | Potency [9] | Potency [10]

Cc1ccc(C(=O)c2ccc(CC(=O)O)n2C)cc1
inactive: Potency [1] | outcome [2] | Potency [3] | outcome [4] | Potency [6] | max activation [7] -1.99% | Potency [8] | Potency [9] | Potency [10]

CC(N)C12CC3CC(CC(C3)C1)C2 (centres undefined)
inactive: Potency [1] | outcome [2] | Potency [3] | outcome [4] | Potency [6] | max activation [7] 8.41% | Potency [8] | Potency [9]

[O-][n+]1cccc(CO)c1
inactive: Potency [1] | outcome [2] | Potency [3] | outcome [4] | Potency [6] | max activation [7] -1.15% | Potency [8] | Potency [9] | Potency [10]

CN1CCN(c2cc3c(nn2)Oc2ccccc2N3C)CC1
inactive: activity change, negative = cytotoxicity [1] 8.08% [at 19 µM] | caspase activation [2] -12.1% [at 19 µM] | activity change, negative = cytotoxicity [3] 3.04% [at 19 µM] | caspase-3/7 activation [4] -3.65% [at 19 µM] | activity change, negative = cytotoxicity [5] -0.441% [at 19 µM] | max activation [7] 8.97% | Potency [8] | Potency [9]
